This is a sample that favours compounds with a hit; in the whole collection about 1.6% have one here.
KCNQ2 inh – rat KCNQ2 potassium channel inhibitors, primary screen, cell-based, CHO-K1, FluxOR thallium flux, B-score. B-score at 10 µM. 310,000 compounds, 1.1% hits. 20 min; hits give low values;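 active means fluorescence ratio B-score at most minus 3 library SDs, with starting brightness B-score within 2 library SDs, cut at about -5.5 in these data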
Target sequence (O88943 whole entry, looked up): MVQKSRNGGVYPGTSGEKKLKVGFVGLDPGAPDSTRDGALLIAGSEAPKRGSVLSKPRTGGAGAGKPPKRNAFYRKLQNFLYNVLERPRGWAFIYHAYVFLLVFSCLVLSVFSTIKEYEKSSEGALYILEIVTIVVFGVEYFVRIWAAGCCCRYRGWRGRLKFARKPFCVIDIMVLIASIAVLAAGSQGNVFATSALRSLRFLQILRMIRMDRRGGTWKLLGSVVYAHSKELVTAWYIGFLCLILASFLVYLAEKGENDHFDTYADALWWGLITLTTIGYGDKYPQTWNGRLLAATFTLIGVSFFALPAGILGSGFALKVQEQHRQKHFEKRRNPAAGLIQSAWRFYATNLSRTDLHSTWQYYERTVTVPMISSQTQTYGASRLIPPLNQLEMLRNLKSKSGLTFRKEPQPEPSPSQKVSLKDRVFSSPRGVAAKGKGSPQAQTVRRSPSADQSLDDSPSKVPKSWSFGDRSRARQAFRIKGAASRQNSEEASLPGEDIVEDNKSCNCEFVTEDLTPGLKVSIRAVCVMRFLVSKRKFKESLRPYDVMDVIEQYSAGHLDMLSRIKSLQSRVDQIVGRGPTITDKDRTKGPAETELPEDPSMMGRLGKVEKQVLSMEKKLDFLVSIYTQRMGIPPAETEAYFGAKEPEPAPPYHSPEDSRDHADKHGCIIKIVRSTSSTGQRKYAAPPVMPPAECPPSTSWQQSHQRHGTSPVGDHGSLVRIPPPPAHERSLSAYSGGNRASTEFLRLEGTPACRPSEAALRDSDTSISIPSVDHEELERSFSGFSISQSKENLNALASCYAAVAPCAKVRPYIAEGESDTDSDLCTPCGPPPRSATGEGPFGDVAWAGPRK
KCNQ2 pot – potentiators of rat KCNQ2 potassium channel | Potassium voltage-gated channel subfamily KQT member 2 (Rattus norvegicus), O88943 | CHO-K1 KCNQ2, FluxOR thallium flux fluorescence; hits give high values | B-score at 10 µM | 310,000 compounds, 0.54% hits | AID 2239, 2010;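 active means fluorescence ratio B-score at least 3 SD of library B-scores, with initial fluorescence B-score within 3 of them, cut at about 5.3 in these data; same plate scores as AID 2156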;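 further: B-score of peak minus minimum over baseline fluorescence ratio after K+ and Tl+ stimulus; positive B-score means potentiation of KCNQ2 with more thallium influx and brighter signal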
KCNQ2 inh conf – rat KCNQ2 potassium channel inhibitors, confirmation, cell-based, thallium flux | KCNQ2-expressing cells, inhibition; hits give low values | 1,000 compounds, 57% hits | shares compounds with KCNQ2 inh | activity change, negative = inhibition, % at 10 µM;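 further: 0% = vehicle wells and values are ratio percent relative to vehicle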
KCNQ1 spec – human KCNQ1 channel inhibition, counter-screen for KCNQ2 inhibitor project, cell-based, FluxOR thallium flux | shares compounds with KCNQ2 inh | KCNQ1-expressing cells, FluxOR thallium flux fluorescence; hits give low values | activity change, negative = inhibition, % at 10 µM | 1,000 compounds, 15% hits | AID 493026, 2011;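 active means activity change at least 3 SD of negative controls below their mean in both duplicate wells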;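 further: CHO cells stably transfected with KCNQ1 and depolarized by potassium stimulus; peak minus minimum fluorescence over baseline after thallium addition; 0% = vehicle negative control and -100% = blank without thallium stimulus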
CHO Tl ctr – thallium flux change in parental CHO cells, counter-screen for KCNQ2 inhibitor project; shares compounds with KCNQ2 inh; hits give low values; activity change, % at 10 µM; 1,000 compounds, 14% hits; AID 493029, 2011;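 further: 0% = vehicle negative controls with stimulus buffer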
KCNQ2 inh confirm – rat KCNQ2 channel inhibitors, confirmation, cell-based, automated patch clamp, single concentration; KCNQ2-expressing cells, automated patch clamp current; shares compounds with KCNQ2 inh; calls only at 10 µM; 550 compounds, 49% hits; AID 588531, 2011
Numbers without * were called inactive; i = inactive; nt = no result shown; + = active, no number. Unless noted, how the calls were made is not given here.

SMILES	KCNQ2 inh	KCNQ2 pot	KCNQ2 inh conf	KCNQ1 spec	CHO Tl ctr	others
CC1(C)C(C=C(Cl)Cl)C1C(=O)N/N=C/c1ccccc1F (centres undefined)	-9.9*	-9.9	-28%*	i	i	KCNQ2 inh confirm=+
CCc1ccccc1NC(=O)CN(C)C(=O)CSc1nc2cc(Cl)ccc2s1	i	nt	nt	nt	nt
Cc1cc(F)ccc1S(=O)(=O)Nc1ccccc1C(=O)Nc1ccccc1N1CCOCC1	i	nt	nt	nt	nt
Cc1ccccc1C(=NC(=O)c1ccccc1)c1ccccc1	-8.5*	-8.5	-28%*	i	i	KCNQ2 inh confirm=+
CCOC(=O)C1=C(C)NC(SCC(=O)OC)=C(C#N)C1c1ccc(C(=O)OC)cc1 (centres undefined)	i	nt	nt	nt	nt
Cc1cc(C)cc(N(C(=O)CNS(=O)(=O)c2ccccc2)C(C(=O)NCc2ccccc2)c2ccc(C)o2)c1 (centres undefined)	i	nt	nt	nt	nt
O=C(NCc1ccccc1)C(c1ccccc1)N(Cc1cccs1)C(=O)c1cnccn1 (centres undefined)	i	nt	nt	nt	nt
CCCN(CCC)CCNC(=O)c1cc2c(-c3ccc(Cl)cc3)nn(C)c2s1	-7.3*	-7.3	-34%*	i	i	KCNQ2 inh confirm=i
Cc1ccc(C(=O)CSc2cc(C)nc(SCC(=O)c3ccccc3)n2)cc1	i	nt	nt	nt	nt
C/C(=N\Nc1nc(N2CCCCCC2)nc(N2CCCCCC2)n1)c1ccccc1	-9.2*	-9.2	-28%*	i	i	KCNQ2 inh confirm=+
CN(C)C(=O)COC(=O)[C@H](Cc1ccccc1)NC(=O)c1ccco1	i	nt	nt	nt	nt
O=C(NC(NC1CCS(=O)(=O)C1)C(=O)c1cccs1)c1ccccc1 (centres undefined)	i	nt	nt	nt	nt
Clc1cccc(Cl)c1CO/N=C/c1c(-c2ccccc2)nc2n1CCS2	-8.5*	-8.5	i	i	i
CSc1ccc(S(=O)(=O)N2CCC(C(=O)NCC3CCCO3)CC2)cc1 (centres undefined)	i	2.2	nt	nt	nt
Cc1nc2cc(NCc3nc4ccccc4n3Cc3ccccc3)ccc2n1C	i	nt	nt	nt	nt
O=C(COC(=O)c1ccccc1C(=O)c1ccc(Cl)cc1)NC(c1ccccc1)c1ccccc1	-8.7*	-8.7	i	i	i
COc1cccc(/C=N/n2c(SC)nnc2-c2ccccc2)c1OC	i	nt	nt	nt	nt
CCCCC(CC)CNC(=O)c1ncn[nH]1 (centres undefined)	i	0.22	nt	nt	nt
Cc1ccc2c(C)c(C(=O)N3CCN(c4ncccn4)CC3)oc2c1C	-8.6*	-8.6	-29%*	i	i	KCNQ2 inh confirm=+
O=c1[nH]nc(Cc2ccc([N+](=O)[O-])cc2)c2ccccc12	i	0.18	nt	nt	nt
CCCCOC(=O)/C(=C/C=C/c1ccccc1)NC(=O)c1ccccc1	-6.9*	-6.9	-25%*	i	i	KCNQ2 inh confirm=i
COc1ccc2oc(C(=O)OCC(=O)N(Cc3ccccc3)C(C)(C)C)c(C)c2c1	-9.4*	-9.4	i	i	i
COC(=O)[C@H](CC(C)C)NC(=O)NC1CCCc2ccccc21 (some centres undefined)	-7.5*	-7.5	-28%*	i	i	KCNQ2 inh confirm=+
Cc1ccc(NC(=O)c2ccc(NCCN)c([N+](=O)[O-])c2)cc1	i	nt	nt	nt	nt
COc1ccccc1NS(=O)(=O)c1ccc(-c2cnc(C3CC3)o2)cc1	i	nt	nt	nt	nt
SMILES	KCNQ2 inh	KCNQ2 pot	KCNQ2 inh conf	KCNQ1 spec	CHO Tl ctr	others
CCOC(=O)COc1nc(-c2ccccc2)cc(-c2ccco2)c1C#N	i	2.4	nt	nt	nt
Cc1onc(-c2ccccc2Cl)c1C(=O)NCCn1c(C)cc2ccccc21	-12*	-12	-36%*	i	i	KCNQ2 inh confirm=+
CC1=C([N+](=O)[O-])C(c2ccc(Cl)cc2)NC(=O)N1 (centres undefined)	i	1.5	nt	nt	nt
CCC(Oc1nc2ccccc2nc1-c1ccccc1NC(C)=O)C(=O)c1ccccc1 (centres undefined)	i	0.45	nt	nt	nt
O=S(=O)(c1ccccc1)N1CCC(=NO)CC1	i	1.4	nt	nt	nt
S=C1N(c2ccccc2)C(c2ccc(Cl)cc2)N2CCCN12 (centres undefined)	i	nt	nt	nt	nt
COc1cccc(-c2nc(-c3ccc4c(c3)-c3ccccc3S4(=O)=O)c(-c3ccccc3)[nH]2)c1OC	-8.9*	-8.9	-26%*	i	i	KCNQ2 inh confirm=i
COc1c(C(=O)Nc2nnc(C3CC3)s2)csc1Cl	i	2.2	nt	nt	nt
COCCn1cnnc1SCC(=O)Nc1sccc1C(N)=O	i	0.28	nt	nt	nt
Cc1onc(-c2ccccc2)c1CNS(=O)(=O)c1ccc(F)cc1F	i	nt	nt	nt	nt
COc1ccc(CCNc2ncnc3[nH]ncc23)cc1OC	i	nt	nt	nt	nt
CCOC(=O)C1CCCN(CC(=O)NC2=Nc3ccccc3N=C(C)C2c2ccccc2)C1 (centres undefined)	i	nt	nt	nt	nt
Cc1cc(C)c(S(=O)(=O)N(C)c2ccccc2)c(C)c1	-7.5*	-7.5	-31%*	i	i	KCNQ2 inh confirm=i
O=C1CC(=O)N(CCNc2ncc(C(F)(F)F)cc2Cl)C(=O)N1	i	1.7	nt	nt	nt
CCOC(=O)N1C2=NC(C(=O)OC)=C(C(=O)OC)[C@@H]3N(C)c4ccccc4[C@]23C[C@H]1C(=O)OC	i	nt	nt	nt	nt
CCC(C)[C@@H](N)C(=O)N/N=C/c1ccc2ncccc2c1 (some centres undefined)	i	0.24	nt	nt	nt
NCCc1nnc(SCC(=O)c2ccc(Cl)cc2)o1	i	0.66	nt	nt	nt
Cc1nc2c(-c3ccccc3)c(C)nn2c(N)c1-c1ccccc1	-7.5*	-7.5	-34%*	i	i	KCNQ2 inh confirm=i
Cc1ccc(NC(=O)CCS(=O)(=O)c2cccc3nonc23)c(Br)c1	i	nt	nt	nt	nt
CC(=O)NC(Cc1ccccc1)C(=O)OCC(=O)c1ccccc1 (centres undefined)	i	nt	nt	nt	nt
COc1ccc(-n2nc(C)c3sc(C)nc3c2=O)cc1	i	0.43	nt	nt	nt
O=S(=O)(c1ccccc1)N(CC(O)Cn1c2ccccc2c2ccccc21)c1ccccc1 (centres undefined)	-9.6*	-9.6	i	i	i
CCCCNC(=O)CSc1nc2cc3c(cc2c(=O)n1CCC(=O)NCCc1ccc(OC)c(OC)c1)OCO3	i	0.16	nt	nt	nt
c1ccc(-c2nc(N3CCCCC3)nc3ccccc23)cc1	i	nt	nt	nt	nt
